For 107 compounds, INHIBITION results are on record in ChEMBL document CHEMBL4513216, “Probing the Open Global Health Chemical Diversity Library for Multistage-Active Starting Points for Next-Generation Antimalarials” (ACS Infect Dis, 2020).

Hit rate of the full screen: of about 69,000 compounds, about 8,600 (12%) showed an effect of 50% or more. The sample holds strong results, similar compounds and a random draw of the others, so the mix is not that of the screen.

The experiment has as its system Plasmodium berghei. Put plainly: Screen against P. berghei liver stage (PbLuc), transformed with Luciferase, at 10uM. In kind it is functional, HepG2. To be noted: tested at 10 uM.
Regarding `Cc1cc(NC(=O)CN2CCCC2c2noc(C(C)C)n2)n(C)n1` (configuration not stated), the INHIBITION came to 6.81%.
`CCc1ccc(CN2CCN(c3ncc(Cl)cn3)CC2)nc1`: the INHIBITION was 50.1%.
`O=C(NCc1ccccc1)C1=NOC2(CCNC2)C1` (configuration not stated): the INHIBITION is recorded as 24.5%.
`CCNc1ncc(C(=O)NCCc2csc(-c3ncccn3)n2)cn1`: the INHIBITION is recorded as 56.6%.
The result for `CCC=C(C)C(=O)NCc1ccnc(OC)c1` reads 42.3%; that for `CCSc1cc(C(=O)NCc2ccccc2O)ccn1`, 34.7%; that for `COCCNS(=O)(=O)c1c(C)sc2ccccc12`, -35%.
As to `Cc1nc2c(N3CCN(CCO)CC3)nc(N)nc2n1C`, the INHIBITION is reported as 13.1%.
To `CC(C)c1csc(C2CCCN(C(=O)c3ccc(=O)n(C)n3)C2)n1` (configuration not stated) belongs -7.48%; to `CN(Cc1nc(CC2CC2)no1)CC1Cc2ccccc2O1` (configuration not stated), 12.6%; to `Cc1ccc(-c2nnc(CNCCn3cccn3)o2)cc1`, 37.9%.
As to `O=C(Cc1cccnc1)N1CCCC2(CCN(C3CCOCC3)C2)C1` (configuration not stated), the INHIBITION was found to be -62.2%.
The result for `Cc1ccc(C2CCCCCN2CCNS(C)(=O)=O)o1` (configuration not stated) reads 39.4%; that for `CC(C)(C)c1n[nH]cc1CNC1CCC(C(F)(F)F)CC1` (configuration not stated), -32.6%; that for `CNc1cc(CCNC(=O)CC(C)C)nc(-c2ccccn2)n1`, -27.4%.
The result for `CN(Cc1cnn(C)c1)CC1CCCN1c1cccnn1` (configuration not stated) reads 5.7%.
On to `COCCNC(=O)CCNC(=O)c1ccc(N2CCC(C)=N2)cc1`, for which the INHIBITION is reported as 40.2%.
The result for `O=C(CC1[C@H]2CN(C(=O)CO)C[C@@H]12)Nc1cccnc1` (some centres not stated) reads 42.6%; that for `CC(NCCN1CCC(N(C)C)CC1)c1ccc(F)cc1N(C)C` (configuration not stated), 40.6%.
The result for `O=C1COc2ccc(C(=O)NS(=O)(=O)c3ccccc3Cl)cc2N1` reads 14.1%.
Consider `Cc1cn2c(n1)C(CNCc1cnn3ccccc13)CCC2` (configuration not stated), for which the INHIBITION stood at 50.1%.
To `Cc1noc(C)c1-c1cncc(C2CCCN2Cc2ncccc2F)n1` (configuration not stated) belongs 1.5%; to `c1ccc2c(N3CCOC(Cn4cccn4)C3)ncnc2c1` (configuration not stated), 4.48%.
To `O=C(NCCCO)c1nnsc1-c1ccc(Cl)cc1` belongs 31.7%; to `COc1cccc2sc(N(C)CC(=O)NCc3nc(C)no3)nc12`, -14.9%; to `OCC1CCCN1c1cc(NCCc2ccccn2)ncn1` (configuration not stated), 64.1%.
The result for `CCCn1cc(NC(=O)c2cccc3cccnc23)ccc1=O` reads -1.04%; that for `CC(C)OCc1ccccc1CNC(=O)C(C)(C)C`, 68.6%; that for `CCC[C@@H]1CN(c2cncc(C(=O)N3CCOCC3)n2)C[C@H]1N(C)C`, -31.7%.
With `CN1C(=O)CC[C@@H]2N(C(=O)CCc3cccnc3)CCCC[C@@]21C`, the INHIBITION was 44.3%.
For `c1ccc(N2CCN(Cc3cnc(C4CCCCO4)nc3)CC2)cc1` (configuration not stated), the INHIBITION was 21.1%.
For the compound `Cc1c(NC(=O)c2cnc[nH]2)cccc1C(=O)NC(C)(C)C`, the INHIBITION stood at 34.5%.
To `CCN(c1ccc(C(=O)NCc2ccnc(C)n2)cc1)C(C)C` belongs 0.433%; to `N#Cc1ccc(C2CC(=O)Nc3c2cnn3C2CCCC2)cc1` (configuration not stated), -11.1%; to `CCN1C[C@H]2N(c3ncccn3)CCC[C@@]2(C(=O)NCC2CC2)C1`, 19.5%.
For the compound `O=C1CCC2(CCC(NC(=O)NCc3cccnc3)CC2)N1` (configuration not stated), the INHIBITION is on record as 35.8%.
The result for `CC(C)NC(=O)CC1CC2(CCN(S(C)(=O)=O)CC2)c2ccccc21` (configuration not stated) reads 18.5%; that for `O=C(Cc1ccccc1)N1CCC2(CCN2Cc2ccc(F)cc2)C1` (configuration not stated), 1.34%; that for `COc1ccc(Cl)cc1CC(=O)NS(=O)(=O)c1ccc(C(N)=O)cc1`, -18%.
Take `CNCC(=O)N1CCCCC1c1nccc(C)n1` (configuration not stated): the INHIBITION amounted to 18.3%.
The result for `CC(C)CN1CCN(C(=O)c2ccncc2F)Cc2cccnc21` reads -18.4%; that for `CC(C)COc1cncc(NCc2nnc3ccccn23)n1`, 64.3%; that for `O=C(Nc1ccc(-c2csnn2)cc1)N1CC[C@H](O)C1`, -73.4%.
The result for `CC(=O)N1CCN(c2ccc(Cl)nn2)C(=O)C1` reads 40.8%.
The result for `Cc1nc2n(n1)CC(NCc1ccnc(-c3ccccc3)n1)CC2` (configuration not stated) reads -15%; that for `Cc1cc(NC(=O)CN2CCCC2c2noc(C(C)C)n2)no1` (configuration not stated), 50.3%.
Take `CS(=O)(=O)N1CCC2(CC1)CC(Oc1ccccn1)CO2` (configuration not stated): the INHIBITION is listed as 10.7%.
The result for `CN(C)C(=O)C1CSCN1C(=O)CCc1ccco1` (configuration not stated) reads -75%; that for `O=C(NCC1CC1)c1cc(C2CC2)nc2onc(C3CCCNC3)c12` (configuration not stated), -3.11%.
As for `CCc1nc(CN2CCN(C(=O)c3cc(C)no3)CC2)cs1`, the INHIBITION was -35.7%.
Consider `CCC(C)(CC(=O)OC)NCc1cc(C)on1` (configuration not stated), for which the INHIBITION is recorded as 56.6%.
Turning to `CC(C)=CCN1CCN(C(=O)c2cc(C)n[nH]2)[C@H]2CS(=O)(=O)C[C@H]21`, the INHIBITION came to -6.67%.
To `COc1cccc(N2C(=O)CC3(CCNCC3)C2=O)c1` belongs 22.3%; to `CCc1nccn1CCC(=O)N1CCCC1c1cncc(NC)n1` (configuration not stated), 2.365%; to `CCc1ccc(CN2CCCCC2c2n[nH]cc2-c2cc(C)no2)cc1` (configuration not stated), 66.6%.
The result for `O=C(NCCNC1CCCC1)c1cccs1` reads -0.902%; that for `Cc1nc(C)n(CC2CN(CCOc3cccc(F)c3)CCO2)n1` (configuration not stated), -21.7%.
As for `Cc1ccnn1CC(=O)N1CCN(C2CCc3ccccc3C2)CC1` (configuration not stated), the INHIBITION was 10.7%.
For the compound `CN(C)C(=O)c1cc(-c2ccc(S(C)(=O)=O)cc2)c2cnn(C)c2n1`, the INHIBITION is 25.9%.
`CCOCC(=O)N1CCCn2c(CN3CCCCC3)nnc2C1`: the INHIBITION is reported as -1.15%.
For `C=Cc1ccc(CN2CCCC3(CNC(=O)c4ccccc4O3)C2)cc1` (configuration not stated), the INHIBITION was determined as 29.2%.
For `CC(C)C(=O)N1CCCC(Cc2ncccn2)C1` (configuration not stated), the INHIBITION is reported as 32.7%.
Consider `Cc1nn(C)c(C)c1CN(C)c1nc(C2CCCC2)nc2c1cnn2C`, for which the INHIBITION is 42.6%.
To `CCN(CC(=O)NC1(C)CCS(=O)(=O)C1)Cc1ccc(OC)c(F)c1` (configuration not stated) belongs -9.37%; to `c1cncc(CN2CCCC3(COCCN(c4cncnc4)C3)C2)c1` (configuration not stated), 3.11%.
Take `Cc1cc(C)c(CNC(=O)NCC(O)c2ccc(Cl)cc2)c(=O)[nH]1` (configuration not stated): the INHIBITION was 29.2%.
The result for `O=c1c2sccc2nc2n1CCN(Cc1ccsc1)CC2` reads 5.11%.
The result for `CCc1nnc2n1CC(CNCc1nnc(C(C)(C)C)o1)CC2` (configuration not stated) reads 14.9%.
The result for `Cc1cc(C(=O)N2CCCC(C(=O)c3nccn3C)C2)c(=O)[nH]c1C` (configuration not stated) reads 25.9%.
In the case of `CCOCc1cc(CN2CCn3c(CO)nnc3C2)ccc1OC`, the INHIBITION is listed as -38.2%.
The result for `CCc1oc2ccc(NS(=O)(=O)CC)cc2c1C(=O)OC` reads 1.41%.
The result for `CCCc1noc(C(C)N(CC)Cc2ccco2)n1` (configuration not stated) reads -30.5%; that for `Cc1ccc(C(=O)O)cc1-c1cccc2c1CCNC2`, 15.8%.
Turning to `O=C(c1ccco1)N1CCC2(CCC(=O)N2Cc2ccncc2)CC1`, the INHIBITION was 8.74%.
In the case of `NS(=O)(=O)CCNC(=O)c1cc2ccccc2nc1N1CCCC1`, the INHIBITION was 2.91%.
As for `Cc1csc(C2(NCC(O)COC(C)C)CCCC2)n1` (configuration not stated), the INHIBITION was 9.41%.
The result for `Cc1cc(C(F)(F)F)nn1CCCNC(=O)C1CCN(S(C)(=O)=O)CC1` reads 0.87%; that for `Cc1nccn1-c1cccc(C2CCCN2S(=O)(=O)N(C)C)n1` (configuration not stated), 53%.
`CC(=O)N1CCC(c2cnc(-c3c(C)n[nH]c3C)cn2)CC1`: the INHIBITION is on record as 49.6%.
The result for `Cn1nc2c(cc1=O)CN(CCOc1ccccc1C#N)CC2` reads 74.8%.
To `Cc1ccnc(N2CCC(OCCN3CCCCC3)C2)n1` (configuration not stated) belongs 48.9%; to `CCn1nc(C)c2nc(C(C)C)nc(N3CCN(C)CC3)c21`, -10.1%; to `COc1cc(N2CC[C@H](O)[C@@H]2Cc2cccnc2)ncn1`, 6.6%.
To `O=C(Nc1ccc(Cl)cn1)C1CCCN(CCc2ccccn2)C1` (configuration not stated) belongs 48.3%; to `O=C(c1ccncc1)N1CCCC1C1CCN(Cc2ccccc2)CC1` (configuration not stated), 51.1%; to `CC(=O)N(Cc1ncc(C(C)C)o1)C1CCN(Cc2cc(C)on2)C1` (configuration not stated), 2.7%.
As for `Cc1ccc(C)c(S(=O)(=O)CCNC2CCc3ncnn3C2)c1` (configuration not stated), the INHIBITION was -21.9%.
The result for `O=C(CCc1cccc(Cl)c1Cl)N1CCOCC1c1ncon1` (configuration not stated) reads 33.8%; that for `CN(CCc1ccccn1)CCc1nccs1`, 40.9%.
For the compound `Cc1c(CN2CCC(C(=O)O)(n3ccnc3)CC2)oc2ccccc12`, the INHIBITION amounted to 15.1%.
The result for `Cc1cccc(N2N=C(C(=O)NC(C)Cn3cccn3)CCC2=O)c1` (configuration not stated) reads 50.5%; that for `Cc1ccccc1CN1CCC2(COCc3cnc(N(C)C)nc32)C1` (configuration not stated), 21.8%; that for `Cn1c(CNCC2CCCN2c2cccnn2)nc2ccccc21` (configuration not stated), -0.113%.
To `COc1ccc(NC(C)c2nnnn2-c2ccccc2)cc1F` (configuration not stated) belongs 54.3%; to `O=C(CC1CC1)N1CCC2(COCc3cnc(-c4ccccc4)nc32)C1` (configuration not stated), -21.1%.
As to `CN1CCCN(c2cnn(Cc3ccncc3)c(=O)c2)CC1`, the INHIBITION was found to be 54.8%.
For the compound `CCn1nc(C)cc1C(=O)N1C[C@@H](CN(C)C)[C@@H](CO)C1`, the INHIBITION is 38.7%.
The result for `Cc1ccc(CN(Cc2c[nH]cn2)C2CC(C)(C)NC(C)(C)C2)o1` reads 19.3%.
To `Cn1ccnc1CN1CCN2C[C@H](Oc3ccccc3)C[C@H]2C1` belongs 39.8%; to `O=C(CCc1cccc(C2CCNCC2)n1)N1CCCCC1`, -3.94%; to `N#Cc1cc(F)ccc1CN1CCCC1Cn1cccn1` (configuration not stated), 66.7%.
To `CC(=O)c1ccc(S(=O)(=O)N2CCCC2CN2CCCC2)cc1` (configuration not stated) belongs 51.1%; to `CCC[C@H]1CN(Cc2ccc(N(C)C)nc2)C[C@@H]1NC(=O)CO`, 42.1%.
In the case of `Cn1nccc1C(=O)N1CCC2(CC1)COC(COc1ccccn1)C2` (configuration not stated), the INHIBITION is 8.64%.
Take `c1ccc(CN2CCNCC(Cc3cnccn3)C2)cc1` (configuration not stated): the INHIBITION is -11.4%.
The result for `Cn1cnc2c1C(COCC1CC1)CN(Cc1ccc3c(c1)OCO3)C2` (configuration not stated) reads 63.5%; that for `CCc1nc(C(=O)N2CCN(CC)CC2)nn1-c1ccccc1Cl`, 4.52%.
